From PubChem BioAssay
HT1080-NT tox = qHTS for induction of synthetic lethality in tumor cells producing 2HG: qHTS for the HT-1080-NT fibrosarcoma cell line; HT-1080-NT fibrosarcoma viability, CellTiter-Glo ATP luminescence, 48 h; Potency, µM (top dose mostly 46.1 µM), inactives show at the top dose activity, negative = less viability, usual class: cytotoxic; actives 1.6% (n = 360,000);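 further: NT is the 2HG producing partner of a matched IDH1 knockdown line; potency means the concentration at half of the fitted maximal effect; 0% = DMSO-treated cells and -100% = media-only wells without cells; nearly all actives have a fitted effect of over 55% in size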
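Fibrosarcoma NT cells, 750 per well in 5% FBS RPMI, were exposed to compound for 48 hours. Viability: CellTiter-Glo luminescence.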
HT1080 IDH1KD tx = qHTS for induction of synthetic lethality in tumor cells producing 2HG: qHTS for the HT-1080-IDH1KD cell line. HT-1080 IDH1 knockdown viability, ATP luminescence, 48 h. Potency, µM (highest dose often 46.1 µM), for inactives: top-dose activity, negative = toxicity, hits mostly cytotoxic. actives 2% (n = 360,000);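 further: potency means the concentration at half of the fitted maximal effect; 0% = DMSO wells and -100% = cell-free medium wells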
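In this qHTS, HT-1080 cells depleted of IDH1 are exposed for 48 h at 37 °C to compound titrations. Toxicity is scored from CellTiter-Glo luminescence, with DMSO as full viability and medium alone as none.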
DT40 TDP1 CPT = qHTS for Inhibitors of human tyrosyl-DNA phosphodiesterase 1 (TDP1): qHTS in cells in presence of CPT. chicken DT40 Tdp1-/-;hTDP1 cells + 20 nM CPT, ATP luminescence, 48 h. Potency, µM (top dose mostly 46.2 µM), for the others: at the highest dose activity change, negative = growth inhibition, usual class: inhibitors. actives 12% (n = 420,000). AID 686979, 2013; further: potency means the concentration at half of the fitted maximal effect; nearly all actives have a fitted effect of over 55% in size
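Chicken DT40 Tdp1-/- cells complemented with human TDP1, 400 cells/well, exposed to compounds plus 20 nM camptothecin for at least 48 h at 37 C; viability read as ATP content by CellTiter-Glo luminescence.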
TDP1 cell noCPT = qHTS for Inhibitors of human tyrosyl-DNA phosphodiesterase 1 (TDP1): qHTS in cells in absence of CPT. DT40 Tdp1-/- hTDP1 cells, no CPT, ATP luminescence, 48 h. Potency, µM (series often up to 46.2 µM), inactives show at the highest dose activity change, negative = growth inhibition, actives largely listed as inhibitors. actives 15% (n = 420,000); further: potency means the concentration at half of the fitted maximal effect; nearly all actives have a fitted effect of over 55% in size
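Growth kinetics read by CellTiter-Glo luminescence after ≥48 hr at 37 °C. Cells: DT40 Tdp1-/- stably carrying human TDP1, 400 per well, compound exposure in the absence of CPT (DMSO vehicle).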
IL1B secr inh = qHTS for Inhibitors of Inflammasome Signaling: IL-1-beta AlphaLISA Primary Screen; THP-1 LPS/ATP IL-1B secretion, AlphaLISA, 16 h; active compounds read low; activity change, % at 57.5 µM; actives 4.7% (n = 360,000); in the data active means activity change below about -50%; inconclusive means mostly about -30% to -49%
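THP-1 cells pretreated 1 hr with compounds (up to 57.5 uM final), then stimulated with LPS (250 ng/mL final) plus ATP (1.25 mM final); secreted IL-1B measured by AlphaLISA after 16 hr, decreased signal indicating inhibition.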
Active calls of the source: *; ? = inconclusive; . = no result given; [ ] = dose if it differs, or a comment. Compounds with a hit are over-represented: about 19% of the library has one in this group of screens. Unless noted, the call rests on the fitted dose curve; in most records, active means well fitted curve in the direction sought with a large enough effect; inconclusive means small, poorly fitted or top-dose-only effect, or another doubt; inactive means no such curve, though single readings can be large; an effect the other way counts as inactive or inconclusive. Unless noted, on the % scale 0 is the no-effect control and ±100 the full control effect.

SMILES	HT1080-NT tox	HT1080 IDH1KD tx	DT40 TDP1 CPT	TDP1 cell noCPT	IL1B secr inh
COC(=O)N1CCCCC1c1cc(C(=O)NCc2ccc(Cl)c(Cl)c2)no1 (centres undefined)	-9%	-21%	?	?	-12
CCOc1ccc(NC(=O)NCCn2nnc3cc(S(=O)(=O)N(C)C)ccc32)cc1	.	.	9%	-10%	.
O=C(NCc1nnc(SCC(=O)N2CCOCC2)o1)c1c(F)cccc1Cl	14%	15%	19%	5%	19
CCOc1ccc(C2CC(=O)c3c([nH]c(C(=O)OCCOc4ccccc4)c3C)C2)cc1 (centres undefined)	.	.	13µM*	15µM*	.
COc1ccc(/C=N/NC(=O)CCSc2nc3ccccc3s2)cc1	?	?	5.8µM*	2.6µM*	?
O=C(Nc1cccc(C(=O)O)c1)/C(=C\c1ccc(F)cc1)NC(=O)c1ccco1	8%	15%	18%	11%	6
CCC(=O)Nc1cccc(C(=O)/C=C/c2ccccc2)c1	?	?	4.1µM*	5.2µM*	-117*
COc1ccc(OCC(=O)N2CCCC(Nc3ccc(C)c(C)c3)C2)cc1 (centres undefined)	-2%	14%	-13%	-18%	27
CCOc1ccc(Nc2nc3cc(S(=O)(=O)CC)ccc3o2)cc1	-1%	-10%	-3%	?	12
Cc1ccc(C(=O)NNc2c3ccccc3nc3ccccc23)cc1	-14%	?	13µM*	10µM*	-98*
CCOC(=O)C1CCN(Cc2ccc3ccccc3c2)CC1	10%	3%	7%	11%	9
COc1ccc(C2Nc3ccccc3-n3c(-c4ccccc4)c4c(=O)n(C)c(=O)n(C)c4c32)cc1 (centres undefined)	.	.	16µM*	?	.
Cc1ccc(NC(=O)c2nc[nH]c2C(=O)N2CCN(C(=O)OC(C)(C)C)CC2)cc1	14%	9%	?	?	-16
COc1ccccc1N1CCN(c2nc(C)nc3c2oc2ccccc23)CC1	1.1µM*	1.3µM*	3.2µM*	2.8µM*	-10
Cc1cccc(Oc2ncnc(N)c2[N+](=O)[O-])c1	6%	7%	-3%	-23%	-23
CSc1ccccc1-c1nnc(-c2ccccc2)o1	-18%	-21%	-14%	-16%	-4
COc1ccc2nc(NC(=O)c3nc(S(=O)(=O)Cc4ccccc4F)ncc3Cl)sc2c1	.	.	0.92µM*	1.5µM*	.
CC(C)(C)C(=O)CSc1ncnc2c1cnn2Cc1ccccc1	-7%	-13%	-11%	15µM*	-3
Oc1ccc2ccccc2c1CN1CCCCC1	-2%	0%	21%	-12%	13
COc1ccc(S(=O)(=O)N2CCC(C(=O)NCC(=O)Nc3c(C)cccc3C)CC2)cc1OC	-7%	-13%	-12%	?	-16
COc1ccc(C(=O)CSc2cc(C)nc3nc(C)nn23)cc1OC	16µM*	11µM*	-22%	-30%	-97*
O=C(NCCN1CCc2ccccc2C1)Nc1ccc([N+](=O)[O-])cc1	-3%	-4%	?	23µM*	1
COc1ccc(C2c3[nH]c4ccccc4c3CC3C(=O)N(CCc4ccc(OC)c(OC)c4)CC(=O)N32)cc1 (centres undefined)	.	.	4%[9.04 µM]	-12%[9.04 µM]	.
c1coc(CNc2nc3ccccc3n2CCN2CCOCC2)c1	0%	2%	-5%	-15%	12
CCOc1ccccc1NC(=O)Nc1cccc(C(C)=O)c1	-4%	-1%	29µM*	-30%	-6
SMILES	HT1080-NT tox	HT1080 IDH1KD tx	DT40 TDP1 CPT	TDP1 cell noCPT	IL1B secr inh
CCSc1nc2ccccc2n1C(=O)/C=C\c1ccc(OC)c(OC)c1	-20%	?	4.6µM*	5.2µM*	-97*
Oc1c(C(c2ccccc2)N2CCOCC2)sc2nc(-c3ccco3)nn12 (centres undefined)	.	.	-1%	-10%	.
COc1ccc(Cl)cc1-c1cc(C(=O)NCc2cc(C(F)(F)F)cc(C(F)(F)F)c2)[nH]n1	21µM*	?	?	15µM*	0
CCOC(=O)c1sc2nc(C)[nH]c(=S)c2c1C	-7%	-6%	?	21µM*	26
Cc1ccc(/C=N/N2CCN(Cc3ccc(Cl)cc3)CC2)o1	-1%	-9%	-26%	?	-15
CN(C)Cc1csc(Nc2ccc(C(F)(F)F)cn2)n1	?	-30%	26µM*	-84%	-4
Cc1cc(SCC(=O)NC2CC2)nc2ccccc12	9%	6%	2%	-8%	-6
CCOC(=O)c1nc(Nc2ccc(N3CCC(C)CC3)cc2)c2ccccc2n1	-21%	-19%	7.3µM*	5.8µM*	-9
CC(C)OCCCNC(=O)C(=O)Nc1c2c(nn1-c1ccccc1)CS(=O)(=O)C2	.	.	-5%	-16%	.
CCC1CN(C(=O)N2CCC(C(=O)NCc3ccccc3C)CC2)c2ccccc2O1 (centres undefined)	0%	-3%	18µM*	21µM*	14
Cc1cccc(C)c1NC(=O)c1sccc1SCC#N	3%	-9%	11µM*	?	7
O=C1CCC(C(=O)Nc2ccccc2N2CCOCC2)=NN1	-2%	7%	3%	6%	19
O=C(NCC(=O)N1CCN(c2ccccc2O)CC1)c1ccco1	-12%	0%	-16%	4%	5
CC1CCCN(c2nc3c(c(=O)[nH]c(=O)n3C)n2Cc2ccccc2Cl)C1 (centres undefined)	-13%	0%	15µM*	?	7
Cc1ccc([C@@H]2CC=C(C(=O)O)[C@H](c3ccccc3)N2S(=O)(=O)c2ccc(C)cc2)cc1	-15%	-3%	-1%	-12%	36
COc1cccc(-c2csc(N3CCN(CC(=O)NNC(=O)c4ccc(Cl)cc4)CC3)n2)c1	?	11µM*	?	?	0
CCN1CCC(N(Cc2cccc(OC)c2)C(=O)Nc2ccc(C)cc2Cl)CC1	.	.	?	18µM*	.
CCC(C)NC(=O)C1CCC(CNS(=O)(=O)c2ccc3c(c2)CC(C)N3C(C)=O)CC1 (centres undefined)	8%	18%	?	-9%	28
CCOC(=O)C1(CCOc2ccccc2)CCN(Cc2ccc(COC)o2)CC1	-6%	-8%	7.3µM*	?	-57*
CN(Cc1ccc2c(c1)OCO2)C(=O)c1cc(-c2ccccc2)c(N2CCOCC2)s1	1%	-3%	?	?	-23
CCCCN(CC)CCNC(=O)C1CCCN(c2ncnc3onc(C)c23)C1 (centres undefined)	.	.	-26%	-16%	.
Cc1ccc(-c2nnn(CC(=O)N(Cc3cccs3)C(C(=O)NC3CCCC3)c3ccncc3)n2)cc1 (centres undefined)	16µM*	?	?	-16%	-16
